What all share (assay): NCI-60 one-dose screen, 48 h (100 = growth as untreated, 0 = no growth, -100 = all killed)
Details in all cases: 10 µM unless noted

Assay [1] concerns HCT-15 colon.
The subject of assay [2] is HT29 colon.
Assay [3] has as its system SNB-75 CNS.
For assay [4], the system named is SNB-19 CNS.
Assay [5] concerns U251 CNS.
For assay [6], the system named is PC-3 prostate.
The test system of assay [7] is SK-MEL-5 melanoma.
In assay [8] the test system is UACC-62 melanoma.
The test system of assay [9] is LOX IMVI melanoma.
In assay [10] the test system is SK-MEL-28 melanoma.

The panel holds about 83,000 compounds, 20% with a hit somewhere; the sample as a whole holds those more often.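 Interpretation: 100, growth as untreated; towards 0, rising growth inhibition; 0, no net growth; 0 to -100, cell death. Compounds scoring below 10 were considered active.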 Unmarked numbers belong to inactive results. Activity calls are given as the source filed them.

For the compound `CC(=O)c1cc2c(o1)C(=O)c1ccccc1C2=O`, the growth is -77% (active) in assay [1]; -18.3% (active) in [2]; -98.5% (active) in assay [3]; -90.8% (active) in assay [4]; -81.2% (active) in assay [5]; -10.4% (active) in assay [6]. Besides, the growth was -96.3% (active) in assay [7], -82.7% (active) in [8], -59.3% (active) in assay [9] and -70.8% (active) in assay [10].

Take `COc1ccc(OC)c(Nc2nc3nonc3nc2Nc2cc(OC)ccc2OC)c1`: the growth is 73.5% in assay [1]; 42.6% in [2]; 18.7% in assay [3]; 76.1% in assay [4]; 11.5% in [5]; 79.4% in [6]. In addition, the growth in assay [7] was 12%; in assay [8] it was 47%; in assay [9], 34.3%; in assay [10], 58.1%.

On to `CC(C)CCC[C@@H](C)[C@H]1CCC2C3=CCn4c(=O)ccc(=O)n4C3CC[C@@]21C` (stereo not given in full), for which the growth was -44.6% (active) in [1]; -63.7% (active) in assay [2]; -100% (active) in assay [3]; -96.8% (active) in [4]; -96.9% (active) in assay [5]; -85.5% (active) in assay [6]. The growth was -100% (active) in assay [7], -97.5% (active) in [8], -89.5% (active) in assay [9] and -93% (active) in assay [10].

As for `O=C(Oc1ccc([N+](=O)[O-])cc1)c1ccc(CBr)cc1`, the growth in assay [1] was 76.9%; in [2], 92.3%; in [3], 89.2%; in [4] it was 91.5%; in assay [5], 82.4%; in [6] it was 87%. In addition, the growth in [7] is 95.2%; in assay [8], 82.2%; in assay [9], 67.2%; in assay [10] it was 104%.

In the case of `COc1cccc(-c2nc3sccn3c2-c2ccnc(NCCNS(=O)(=O)c3c(Cl)cccc3Cl)c2)c1`, the growth in [1] is 47.3%; in [2] it was 47.3%; in assay [3] it was 42.8%; in [4], 77%; in [5], 70.1%; in [6], 41.2%. In addition, the growth is 26% in assay [7], 28.6% in assay [8], 58.6% in assay [9] and 90.4% in [10].

As for `CC(C)(C)CC(C)(C)Nc1c(-c2ccc(-c3ccccc3)cc2)nc2cnccn12`, the growth was 84.5% in assay [1]; 30.5% in assay [2]; 88.7% in assay [3]; 94.3% in assay [4]; 59.7% in [5]; 65.4% in assay [6]. For the same compound, the growth was 101% in [7], 75.9% in assay [8], 97.2% in assay [9] and 100% in assay [10].

For `CC(C)(O)c1cccc(F)c1`, the growth was 99.2% in [1]; 108% in assay [2]; 92.3% in assay [3]; 97.6% in assay [4]; 106% in [5]; 99.9% in assay [6]. Further, the growth is 103% in assay [7], 88.7% in [8], 97.7% in assay [9] and 101% in assay [10].

Regarding `C=C1C(=O)O[C@H]2[C@H]1CC/C(COC(=O)/C=C/C(=O)NCc1ccc(Cn3c(=O)sn(-c4ccccc4)c3=O)cc1)=C\CC[C@@]1(C)O[C@@H]21`, the growth was 32.9% in assay [1]; -46.6% (active) in assay [2]; 70.7% in assay [3]; 61.8% in [4]; 20.7% in assay [5]; 57.1% in assay [6]. Moreover, the growth in assay [7] is -27.8% (active); in assay [8], -80.8% (active); in assay [9], -85.2% (active); in [10], -40.1% (active).

`CCOC(=O)c1nnn(C(Cc2ccccc2Cl)C(=O)OCC)c1C` (stereo not given): the growth in assay [1] is 107%; in assay [2], 86.8%; in [3], 89.5%; in assay [4], 104%; in assay [5], 96.1%; in assay [6], 94%. Also, the growth in [7] was 101%; in [8], 99.9%; in [9] it was 104%; in [10], 111%.

As for `Cc1ccc(NC(=O)C(Cl)Cl)cc1`, the growth in [1] was 105%; in [2], 92.7%; in assay [3] it was 101%; in assay [4], 101%; in [5] it was 94.7%; in [6], 91.8%. Besides, the growth was 99.4% in assay [7], 98.6% in assay [8], 99.6% in assay [9] and 98.2% in assay [10].

In the case of `O=C(NC1CCOCC1)c1ccc2c(c1)CN(c1ncc(Cc3cccc(-n4cccn4)c3)s1)CC2`, the growth in assay [1] was 79.3%; in [2], 72.8%; in assay [3] it was 91.5%; in [4], 95.7%; in [5], 72.6%; in assay [6] it was 58.7%. Moreover, the growth is 31.5% in [7], 64.5% in assay [8], 63.8% in assay [9] and 88.3% in assay [10].

As to `Cc1ccc(/C(=N\N=C(N)N)c2ccccc2)cc1`, the growth is -4.22% (active) in assay [1]; 3.12% (active) in assay [2]; 28.5% in [3]; 9.71% (active) in assay [4]; 12.7% in assay [5]; 14.1% in assay [6]. Further, the growth in [7] is -13.4% (active); in assay [8] it was 20.7%; in [9], 28.3%; in assay [10], 64.4%.

With `Nc1nc(Nc2ccc(Cl)cc2)nn1S(=O)(=O)c1ccc(-c2ccc(F)cc2)cc1`, the growth in [1] was 77.4%; in [2] it was 80%; in assay [3], 79%; in assay [4] it was 88.8%; in assay [5], 88.8%; in [6], 67.4%. Besides, the growth in [7] was 98.7%; in [8] it was 72.5%; in assay [9], 83.6%; in [10], 94.5%.

As to `COc1cc(-c2ccc(-c3ccc(C(=N)N)nc3)s2)cc(OC)c1OC`, the growth was 21.4% in [1]; 14.2% in [2]; 68.5% in [3]; 65.2% in [4]; 28.9% in [5]; 54.7% in assay [6]. For the same compound, the growth was 37.6% in [7], 59.5% in assay [8], -14.3% (active) in assay [9] and 59.3% in [10].

On to `N=C(N)c1ccc(-c2ccc(-c3ccc(Cl)cc3Cl)o2)cc1`, for which the growth in [1] is -74.1% (active); in assay [2], -71.1% (active); in assay [3], 19.7%; in assay [4], -1.88% (active); in [5], -59.4% (active); in assay [6], 52.6%. In addition, the growth in assay [7] was 72.5%; in [8], 72.1%; in [9], -94.7% (active); in [10], 46%.

For the compound `CN(C)c1ccc(C#Cc2c(F)cccc2Cl)cc1`, the growth in [1] is 78.4%; in assay [2] it was 73.7%; in [3], 75%; in assay [4] it was 111%; in assay [5] it was 89.1%; in [6], 70.5%. Also, the growth is 85.3% in [7], 87.6% in assay [8], 81.3% in [9] and 105% in assay [10].

`COc1cc(-c2cccc([N+](=O)[O-])c2)c(-c2nc(-c3ccccc3)c(-c3ccccc3)n2C2CC2)cc1OC`: the growth in assay [1] is 56%; in assay [2] it was 44.5%; in assay [3], 67.7%; in assay [4] it was 80.4%; in assay [5], 67.3%; in [6], 24%. The growth is 52.5% in assay [7], 53.5% in assay [8], 60.1% in assay [9] and 87.2% in assay [10].

As for `Cc1cc(-c2ccccc2)cc(SC#N)[n+]1[O-]`, the growth in assay [1] is 24.7%; in assay [2] it was 50.6%; in assay [3], 78.5%; in [4], 41.2%; in assay [5], 24.1%; in assay [6], 38.7%. Also, the growth in [7] was 32.6%; in [8] it was 28.8%; in [9], 29.7%; in assay [10] it was 45.1%.

`[2H]c1nc(Nc2ncc(F)c(-c3cc(F)c4nc(C)n(C(C)C)c4c3)n2)c([2H])c([2H])c1CN1CCN(C([2H])([2H])C([2H])([2H])[2H])CC1`: the growth is 39.8% in assay [1]; 34.6% in assay [2]; 33.9% in assay [3]; 65.5% in [4]; 42.2% in [5]; 44.2% in assay [6]. Moreover, the growth was 41.8% in [7], 73.3% in assay [8], 39.1% in assay [9] and 70.3% in assay [10].

Regarding `N#Cc1c(-c2ccc(C(F)(F)F)cc2)cc(N2CC(O)C2)n2c1nc1ccccc12`, the growth in assay [1] is 85.7%; in assay [2] it was 74%; in [3] it was -18.5% (active); in assay [4], 24.8%; in assay [5], 40.2%; in assay [6], 39.6%. The growth in [7] was 67.5%; in assay [8] it was 33.9%; in assay [9], 53.2%; in assay [10], 59.7%.

Take `CC(C)(C)c1ccc(C(=O)Nc2sc3c(c2C(N)=O)CCC(=O)C3)cc1`: the growth is -29.3% (active) in [1]; 3.24% (active) in assay [2]; -49.3% (active) in assay [3]; 15.2% in assay [4]; -43.8% (active) in [5]; -5.7% (active) in assay [6]. For the same compound, the growth in [7] is -81.2% (active); in assay [8], -36.7% (active); in assay [9] it was -55.1% (active); in [10], -14.9% (active).

As for `CCOC(=O)c1cnn2c(-c3ccc(Cl)cc3)nc(NCc3ccccc3)nc12`, the growth was 47.7% in [1]; 51% in [2]; 70.3% in assay [3]; 63.5% in assay [4]; 32.2% in [5]; 63% in [6]. For the same compound, the growth in [7] is 86%; in [8] it was 63.4%; in assay [9], 39.7%; in assay [10], 86.7%.

For the compound `N#Cc1c(-c2ccccc2)nc(SCC2CO2)nc1N1CCOCC1` (stereo not given), the growth in [1] is 74.2%; in assay [2], 74%; in assay [3] it was 34.1%; in [4], 60.9%; in assay [5], 75.3%; in assay [6], 36.1%. The growth in assay [7] is 84.9%; in assay [8], 51.9%; in assay [9], 76.6%; in assay [10], 64.7%.

Turning to `CCNCCNc1cc(-c2ccc(F)cc2)c(C#N)c2nc3ccccc3n12`, the growth in assay [1] is 23.8%; in assay [2], 16.6%; in [3], 48.4%; in [4], 79.3%; in assay [5] it was 17.1%; in assay [6], 42.1%. Besides, the growth in assay [7] was -62.9% (active); in assay [8], 12.7%; in assay [9], -77.4% (active); in assay [10] it was -91% (active).

For the compound `N#Cc1cnn2c(-c3ccc(Cl)cc3)nc(NC3CC3)nc12`, the growth is 90.1% in assay [1]; 88.8% in [2]; 87.7% in [3]; 86.6% in assay [4]; 97.3% in [5]; 95% in [6]. Further, the growth in assay [7] was 95.3%; in assay [8] it was 85.6%; in assay [9], 99%; in assay [10], 113%.

As for `CN(C)c1ccc2cc(-c3ccc(Cl)c(Cl)c3)c(N)nc2c1`, the growth in assay [1] is 32.1%; in assay [2] it was 2.59% (active); in assay [3] it was 63.3%; in assay [4], 63.6%; in [5] it was 31.1%; in assay [6], 27.6%. Also, the growth in assay [7] was -58.8% (active); in assay [8], 57.2%; in assay [9], 20.6%; in assay [10], 47.4%.

As to `c1ccc(-c2oc3ccccc3c2-c2ccccc2)cc1`, the growth is 93.6% in [1]; 99% in [2]; 72.5% in [3]; 99.3% in [4]; 95.9% in [5]; 90% in assay [6]. Besides, the growth was 84.3% in assay [7], 80% in [8], 95.8% in assay [9] and 113% in assay [10].

These data come from PubChem BioAssay (NCI).
